proKLK7 act = activates the human kallikrein-7 zymogen | actives 0.9% (n = 370,000) | activation, % at 7 µM | purified proKLK7, EDANS-DABCYL substrate fluorescence; 100% is mature enzyme control, 0% vehicle | P49862 | AID 652039;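 active means activation above the mean of all tested compounds plus 3 SD, computed per campaign excluding outliers beyond control limits, cut at about 13% in these data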
FAS TE block = inhibitors of human fatty acid synthase thioesterase domain. P49327. recombinant FAS-TE, OMFH fluorogenic substrate, fluorescence endpoint. inhibition, % at 15 µM. actives 0.67% (n = 360,000). AID 602261;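 active means compounds whose normalised, plate-corrected inhibition of enzyme fluorescence in the single-dose primary screen is 50% or more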
Neddylation inh = blocks human cullin neddylation. AID 651699. TR-FRET cullin neddylation, biochemical. calls only at 25 µM. actives 0.58% (n = 360,000). P61081+Q13564; in the data active means inhibition above about 36%
Target sequence (P61081 whole entry, looked up): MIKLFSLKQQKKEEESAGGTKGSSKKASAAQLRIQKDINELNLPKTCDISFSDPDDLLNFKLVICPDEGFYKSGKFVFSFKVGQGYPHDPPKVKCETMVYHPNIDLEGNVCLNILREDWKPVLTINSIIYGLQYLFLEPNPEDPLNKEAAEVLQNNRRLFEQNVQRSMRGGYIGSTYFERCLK
Target sequence (Q13564 whole entry, looked up): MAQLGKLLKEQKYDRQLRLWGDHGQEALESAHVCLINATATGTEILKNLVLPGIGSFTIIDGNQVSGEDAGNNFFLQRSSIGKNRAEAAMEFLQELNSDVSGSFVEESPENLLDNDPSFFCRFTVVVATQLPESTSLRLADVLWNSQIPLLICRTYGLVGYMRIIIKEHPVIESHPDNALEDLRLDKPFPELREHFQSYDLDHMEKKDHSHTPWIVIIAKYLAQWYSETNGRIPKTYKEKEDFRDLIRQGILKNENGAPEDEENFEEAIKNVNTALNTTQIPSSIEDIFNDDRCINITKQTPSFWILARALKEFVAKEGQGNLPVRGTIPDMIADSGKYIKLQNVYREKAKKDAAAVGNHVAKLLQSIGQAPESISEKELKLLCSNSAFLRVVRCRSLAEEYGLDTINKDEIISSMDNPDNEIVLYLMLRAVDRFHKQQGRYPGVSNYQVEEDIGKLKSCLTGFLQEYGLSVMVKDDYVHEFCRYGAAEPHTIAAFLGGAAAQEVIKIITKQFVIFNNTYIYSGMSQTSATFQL
PfGluPho inh = PfG6PD (Plasmodium falciparum) enzyme inhibition; PfGluPho enzyme, NADPH resazurin-diaphorase fluorescence; inhibition, % at 20 µM; actives 0.78% (n = 350,000); AID 504690;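 active means inhibition reaching at least a set limit at 20 µM in the primary screen, cut at about 59% in these data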
Neddyl inh conf = cullin neddylation inhibition, confirmation | actives 13% (n = 1,800) | calls only at 25 µM | shares compounds with Neddylation inh | AID 652217 | TR-FRET cullin neddylation biochemical assay; in the data active means inhibition above about 40%;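 further: neddylation substrate is the cullin 1 ring ligase complex with SKP2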
Each line names hits and unclear results; the compound was inactive in the other large screens (follow-up assays come after a bar, where shown). Most compounds without a hit are left out; they make up all but 2.7% or so of the library.

Cc1nn(CCC(=O)NNC(=O)Nc2ccc(Cl)cc2)c(C)c1[N+](=O)[O-]	none (no result: FAS TE block, Neddylation inh, PfGluPho inh)
COCCNC(=O)c1cc2c(c(-c3cccc(C#CC(C)(C)O)c3)n1)[C@@H](CCO)N(S(=O)C(C)(C)C)C2 (stereo partly specified)	none (no result: PfGluPho inh)
S=C1SCCCN1Cc1ccc(Cl)cc1	none
O=c1ccc(/C=C/c2ccccc2)nn1Cc1ccc(F)cc1	Neddylation inh active | Neddyl inh conf inactive
COc1ccc(-c2cc(C(=O)NC3CCCC3)c3ccccc3n2)cc1OC	Neddylation inh active | Neddyl inh conf inactive
COc1ccccc1/C=N/NC(=O)c1cc2c(ccc3ccccc32)o1	Neddylation inh active | Neddyl inh conf inactive
CC(=O)c1ccc(NC(=O)CN2c3cccc4cccc(c34)S2(=O)=O)cc1	Neddylation inh active | Neddyl inh conf inactive
COc1ccc(NC(=O)C2(C)CCN2Cc2cccc(OC)c2OC)cc1OC (stereo unspecified)	none (no result: PfGluPho inh)
COc1cccc(-c2ccc(C#N)c(OC(=O)c3ccc(Cl)cc3)n2)c1	Neddylation inh active | Neddyl inh conf inactive
O=C(NCc1ccccc1)C1(C(=O)C2CC2)CC(c2ccccn2)=NO1 (stereo unspecified)	none (no result: FAS TE block, Neddylation inh, PfGluPho inh)
CCOC(=O)[C@]12CCCCC/C=C\1N(CCc1ccc(Cl)cc1)C(=O)[C@H]2CC(=O)N1CCCC1	none (no result: FAS TE block, Neddylation inh, PfGluPho inh)
C=CCNC(=S)N/N=C/c1ccc(N(CC)Cc2ccccc2)cc1	Neddylation inh active
S=c1[nH]nc(-c2n[nH]c3c2CCC3)n1N=Cc1c2ccccc2cc2ccccc12	none (no result: FAS TE block, Neddylation inh, PfGluPho inh)
COCCCn1c(C)cc(C(=O)CN2c3cccc4cccc(c34)S2(=O)=O)c1C	Neddylation inh active | Neddyl inh conf inactive
CSc1nc2nccc(-c3ccc4c(c3)OCO4)n2n1	Neddylation inh active | Neddyl inh conf inactive
CCOC(=O)[C@]12CCCCC/C=C\1N(CCc1ccc(Cl)cc1)C(=O)[C@H]2CC(=O)NCC12CC3CC(CC(C3)C1)C2	none (no result: FAS TE block, Neddylation inh, PfGluPho inh)
Cc1cc(C)c2c(NC(=O)CCl)nn(C)c2n1	Neddylation inh active | Neddyl inh conf inactive
O=C(O)CN(c1ccccn1)S(=O)(=O)c1ccccc1	Neddylation inh active | Neddyl inh conf inactive
CCCCNC(=O)[C@@H]1CSC2c3ccc(OC)c(OC)c3C(=O)N21 (stereo partly specified)	Neddylation inh active | Neddyl inh conf inactive
C[C@H](CO)N1C[C@H](C)[C@@H](CN(C)C(=O)Nc2ccc3c(c2)OCCO3)OCc2cn(nn2)CCCC1=O	none (no result: FAS TE block, Neddylation inh, PfGluPho inh)
O=C1c2cccc3c([N+](=O)[O-])ccc(c23)C(=O)N1c1ccc(Cl)cn1	Neddylation inh active
COc1ccc(/C=C/c2ccc(=O)n(Cc3ccccc3)n2)cc1	Neddylation inh active
COc1ccc(OC)c(/C=N/NC(=O)c2nnn(-c3nonc3N)c2-c2cccs2)c1	none (not shown: Neddylation inh)
Cc1c(CCC(=O)NCCCn2ccnc2)c(=O)oc2cc3occ(C(C)(C)C)c3cc12	Neddylation inh active
Cc1oc2c(C)c(O)ccc2c(=O)c1-c1nncn1-c1ccccc1	none
CC(C)c1cc(C(=O)OCC(=O)N2CCN(C(=O)c3ccco3)CC2)c(O)c(C(C)C)c1	Neddylation inh active | Neddyl inh conf inactive
Cc1ccccc1NC(=O)OC1CCC12CCC(c1ccccc1)CC2 (stereo unspecified)	none (no result: FAS TE block, Neddylation inh, PfGluPho inh)
N#CC1=C(N)Oc2c(ccc3cccnc23)C1c1cccnc1 (stereo unspecified)	Neddylation inh active | Neddyl inh conf inactive
CCN(CC)S(=O)(=O)c1cccc(-c2cn3cc(C)ccc3n2)c1	Neddylation inh active | Neddyl inh conf inactive
O=C1c2ccccc2NC(c2ccccc2)N1Cc1ccccc1 (stereo unspecified)	none (not shown: Neddylation inh)
Cc1ccc2c(c1)-c1c(cnn1CC(=O)NCCc1cccc(F)c1)CO2	none (no result: FAS TE block, Neddylation inh, PfGluPho inh)
c1cn2c(Nc3ccc4c(c3)OCCO4)c(-c3ccc(N4CCOCC4)cc3)nc2cn1	Neddylation inh active | Neddyl inh conf inactive
COc1cc2c(cc1OC)/C(=C/C(=O)c1ccccc1)NCC2	none
Cc1ccc(CSc2nnc(-c3cc(-c4ccc(C)cc4)n[nH]3)n2N)cc1	none (no result: FAS TE block, Neddylation inh, PfGluPho inh)
Cc1[nH]nc2c1C(c1ccc(O)cc1)C1=C(CC(C)(C)CC1=O)N2 (stereo unspecified)	Neddylation inh active | Neddyl inh conf inactive
COc1ccc2oc(=O)c(-c3nc4ccccc4o3)cc2c1	Neddylation inh active | Neddyl inh conf active
COC(=O)c1cccc(NS(=O)(=O)c2cccs2)c1C	none
OC[C@@H]1CN(Cc2ccc(Cl)cc2)C[C@H](n2cnc3c(N4CCN(c5ccccc5)CC4)ncnc32)O1	none (no result: PfGluPho inh)
CC1CCCN(Cc2c(O)ccc3c4c(c(=O)oc23)CCCC4)C1 (stereo unspecified)	proKLK7 act 101
Nc1cc(C(=O)O)ccc1Nc1ccccc1	Neddylation inh active
CC(C)c1ccccc1NC(=O)Cn1c(/C=C/c2ccccc2)nc2ccccc21	none (no result: proKLK7 act, FAS TE block, Neddylation inh)
O=Cc1ccc([B-](F)(F)F)o1	none (no result: FAS TE block, Neddylation inh, PfGluPho inh)
Cn1cnc([N+](=O)[O-])c1Oc1cccc2ccccc12	none
O=C(N/N=C/C=C\c1ccco1)c1ccccn1	Neddylation inh active | Neddyl inh conf inactive
CCNC(=O)CN1c2cccc3cccc(c23)S1(=O)=O	none
COC(=O)C1=C(C)N(C)C(=NCc2ccc(C(F)(F)F)cc2)NC1c1ccccc1C(F)(F)F (stereo unspecified)	none (no result: FAS TE block, Neddylation inh, PfGluPho inh)
CCCCCC[C@@H](CN(CCCC)S(C)(=O)=O)c1ccccc1	none (no result: FAS TE block, Neddylation inh, PfGluPho inh)
CC(=O)Nc1cccc(NC(=O)CN2c3cccc4cccc(c34)S2(=O)=O)c1	Neddylation inh active | Neddyl inh conf inactive
Cc1cc(C)n2nc(-c3cnn(C)c3C(F)(F)F)cc2n1	Neddylation inh active | Neddyl inh conf active
Cc1cc(C)c2c(NC(=S)NC(=O)c3ccccc3)nn(C)c2n1	none
CN1CCN(c2ccccc2NC(=O)c2ccc(-c3ccc(Br)cc3)o2)CC1	none (no result: proKLK7 act)
O=C(c1ccccc1)N1CC[C@H]2[C@H](CCCN2Cc2cc(F)cc(F)c2)C1	none (no result: FAS TE block, Neddylation inh, PfGluPho inh)
COCCCNC(=S)N(CCCO)Cc1cc2cc3c(cc2[nH]c1=O)OCO3	Neddylation inh active | Neddyl inh conf inactive
COc1ccc(/C=N/NC(=O)c2ccc(N(C)S(=O)(=O)c3ccccc3)cc2)c(OC)c1	Neddylation inh active | Neddyl inh conf inactive
O=C(CCn1cnc2ccccc21)N/N=C/c1ccccc1O	Neddylation inh active | Neddyl inh conf inactive
O=C1c2cccc3c([N+](=O)[O-])ccc(c23)C(=O)N1c1nccs1	Neddylation inh active, PfGluPho inh 60
CCCc1cc(-n2ccnc2C)n2c(nc3ccccc32)c1C#N	Neddylation inh active | Neddyl inh conf inactive
CNC(=O)C[C@@H]1CC[C@@H]2[C@H](COc3ccc(NC(=O)c4cccc(F)c4)cc3C(=O)N2C)O1	none (no result: FAS TE block, Neddylation inh, PfGluPho inh)
CN(Cc1ccccc1F)C(=O)CN1c2cccc3cccc(c23)S1(=O)=O	Neddylation inh active | Neddyl inh conf active
Cc1ccc(S(=O)(=O)/N=C2\C(=O)c3ccccc3C([O-])=C2n2cc[n+](CCC(C)C)c2)cc1	none (no result: proKLK7 act)
Nc1c2c(=O)oc(-c3ccccc3)cc2nn1-c1ccccc1	Neddylation inh active | Neddyl inh conf active
